Sampled rows, rich in hits. Any-hit rate of the full collection: about 21%.
CHX counter: affects cycloheximide protein synthesis inhibition readout, counter-screen; cell reporter, cycloheximide protein synthesis inhibition counterscreen; 300,000 tested, 12% active; max response, %; in the data active = max response mostly above about 13%, no sharp cut-off; inactive = mostly below about 14%; note: read at 38.3 µM for the half of the compounds with a filed dose
NS1 function inh: blocks influenza NS1 protein function | Potency, µM (highest dose often 46.1 µM) | 270,000 tested, 0.4% active | AID 2326; note: actives are rising curves; nearly all actives have a fitted effect of over 50% in size
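S. cerevisiae expressing influenza A NS1, grown in glucose, washed, then diluted 1:100 into pH 6.0 -URA galactose medium with 23 nl compound. Growth recovery read as OD600; NS1-free strain serves as control.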
Pf growth 96h: inhibits malaria parasite growth, 96 h | P. falciparum luciferase reporter growth, 96 h | Potency, µM (series often up to 28.7 µM), usual class: inhibitors | 320,000 tested, 6.9% active | AID 504834; active = well fitted inhibition curve with a large enough effect; inconclusive = small, poorly fitted or top-dose-only effect, or another doubt; inactive = no such curve, though single readings can be large or run the other way
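96 h incubation, 37 C, 5% CO2, of luciferase-reporter P. falciparum-infected RBCs (2% hematocrit, 0.05% parasitemia final) with test compounds; endpoint luminescence.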
SARS PLpro yeast: inhibitors of SARS-CoV papain-like protease in yeast; S. cerevisiae expressing SARS-CoV PLpro, growth rescue; Potency, µM (top dose mostly 32.9 µM), actives largely listed as activators; 330,000 tested, 0.19% active; note: nearly all actives have a fitted effect of over 55% in size
Pf growth 48h: P. falciparum growth inhibition at 48 hours (one generation); AID 504832; P. falciparum luciferase growth in erythrocytes, 48 h; 310,000 tested, 5.9% active; Potency, µM (titrated, usually from 28.7 µM), actives largely listed as inhibitors; active = well fitted inhibition curve with a large enough effect; inconclusive = small, poorly fitted or top-dose-only effect, or another doubt; inactive = no such curve, though single readings can be large or run the other way
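Parasite viability was followed by luminescence of a genomically integrated firefly luciferase. Cultures held 0.1% parasitemia at 2% hematocrit (final), incubated under 5% CO2 at 37 C.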
Shiga toxin inh: Shiga toxin inhibition. Vero cells, Shiga toxin protein synthesis inhibition reporter. inhibition, % at 38.7 µM. 290,000 tested, 9.2% active; in the data active = inhibition mostly above about 28%, no sharp cut-off; inactive = mostly below about 43%
A number is an active result; . = inactive; ? = inconclusive; / = no result shown; [ ] = dose if it differs, or a comment. Unless noted, calls come from the whole dose curve.

SMILES | CHX counter | NS1 function inh | Pf growth 96h | SARS PLpro yeast | Pf growth 48h | Shiga toxin inh
CN1N=C(C(=O)N2CCCC(N3CCN(c4ccc(F)cc4)CC3)C2)CCC1=O (stereo unspecified) | . | . | ? | . | . | .
CCCn1c(N)c(C(=O)CN2CCc3ccccc3C2)c(=O)n(C)c1=O | . | / | . | . | . | .
CCc1ccc2[nH]c3nc(SCCN4CCOCC4)nnc3c2c1 | 21 | . | 9.3µM | . | . | 17
CCOC(=O)c1sc(NC(=S)NC(=O)C23CC4CC(CC(C4)C2)C3)cc1C | . | . | . | . | . | .
O=C(Nc1nnc(Cc2ccccc2)s1)C1CCC1 | . | . | 1.7µM | . | ? | .
COc1ccc(-c2csc(C3=C(O)CN(C(C)C)C3=N)n2)cc1OC | . | . | ? | . | 10µM | .
COc1ccc(C(N)=S)c(OC)c1 | . | . | . | . | . | .
O=C(COC(=O)c1ccccc1F)Nc1ccc(S(=O)(=O)N2CCOCC2)cc1 | / | / | / | . | / | /
CC1CCC2(CC1)NC(=O)N(CC(=O)Nc1ccc3c(c1)OCCCO3)C2=O (stereo unspecified) | / | / | . | . | ? | /
CCc1cccc(C)c1NC(=S)NCCc1c(C)[nH]c2ccc(C)cc12 | . | . | 15µM | . | ? | .
O=[N+]([O-])c1cccc(C2=NC(c3ccccc3)CO2)c1 (stereo unspecified) | 23 | . | . | . | . | 81
COc1ccc(OCCOc2cccc(C=C3C(=O)NC(=O)NC3=O)c2)cc1 | 33 | . | . | . | . | 33
Cc1nn(C(=O)c2cccc([N+](=O)[O-])c2)c(C)c1Cl | . | . | ? | . | . | .
CCCCCCCCCCCCCCCCCCOC[C@H](COP(=O)([O-])OCC[N+](C)(C)C)OC | / | . | . | / | . | /
COc1ccccc1NC(CC(=O)c1ccccc1)C(=O)OCC(=O)c1ccc(F)cc1 (stereo unspecified) | 48.7 | . | . | . | . | 59.9
COCCNC(=O)C1CCN(Cc2cccc(OCc3ccccc3)c2)CC1 | . | . | . | . | . | /
CCOc1cc(/C=C2/COc3ccccc3C2=O)ccc1OCC(=O)N(C)C | . | / | ? | . | . | .
Cc1cc(C(=O)C(=O)NC(C)C)c(C)n1-c1ccc([N+](=O)[O-])cc1 | . | . | ? | . | 7.38µM | .
Cc1cccc(Cn2c(C(=O)OC(C)C)cc3c2ccn3C)c1 | . | . | ? | . | / | .
CCn1c(SCC(=O)Nc2cccc(C)c2)nc2c(c1=O)SC(C)C2 (stereo unspecified) | . | . | 13µM | . | ? | .
COCCCn1c(C(=O)NCCN2CCOCC2)cc2c(=O)n3ccccc3nc21 | . | . | . | . | . | .
Oc1ccc(CNc2cccc(C(F)(F)F)c2)c2cccnc12 | / | / | ? | ? | 10µM | /
CC(=O)C1=C(O)C(=O)N(c2ccccn2)C1c1ccc(C)cc1 (stereo unspecified) | . | . | 0.37µM | . | . | .
Cc1ccc(-c2n[nH]c(Cc3ccccc3)n2)cc1 | 49 | . | . | . | . | 74
Cc1cccc(Nc2nc(N)nc(CSc3nccc(C)n3)n2)c1 | . | . | ? | . | . | .
SMILES | CHX counter | NS1 function inh | Pf growth 96h | SARS PLpro yeast | Pf growth 48h | Shiga toxin inh
Cc1ccccc1NC(=O)COC(=O)CCC(=O)c1cccs1 | / | / | . | . | ? | /
CC(C)n1c(/C=C/c2ccccc2)nc2ccccc21 | 30 | . | . | . | . | 79
CN(C)S(=O)(=O)c1ccc2c(c1)nc(CCC(=O)Nc1ccc3c(c1)OCO3)n2C | 9.6 | . | ? | . | ? | 48.0
CC(C)CC(=O)Nc1cccc(C(=O)Nc2ccccc2C(=O)O)c1 | . | . | . | . | / | .
O=C(CCCOc1ccccc1)N1CCN(S(=O)(=O)c2ccc(Cl)cc2)CC1 | / | / | . | / | 12µM | /
CC(C)(C)c1ccc(Cn2nnc3c(=O)[nH]c(C4CCCN(C(=O)Cc5cccs5)C4)nc32)cc1 (stereo unspecified) | . | ? | 5.2µM | . | ? | .
CCOC(=O)c1c(N/N=C/c2cccnc2)n[nH]c1C | 31 | . | . | . | . | 49
COc1ccc(-n2nc3c(c2NC(=O)C(C)Oc2ccccc2)CS(=O)(=O)C3)cc1 (stereo unspecified) | . | . | 9.28µM | . | . | .
COc1cc(OC)c(C2NC(=O)CCC2[N+](=O)[O-])cc1OC (stereo unspecified) | . | . | ? | . | . | .
CC(/C=C/c1ccccc1F)=N\NC(=O)c1ccc(Cl)cc1 | 13.7 | . | ? | . | . | .
COc1ccc2cc(C(=O)N3CCN(c4ccc(F)cc4)CC3)[nH]c2c1 | . | . | . | . | . | .
COc1ccc(C(=O)/C=C/C(=O)N(Cc2ccccc2)C(C(=O)NC2CCCCC2)c2ccncc2)c(O)c1 (stereo unspecified) | . | . | . | . | ? | .
O=C(NCc1cccnc1)c1ccc(COc2ccc3c(c2)CCC3)o1 | . | . | / | . | ? | .
CC1CCC(NC(=O)c2cc3c(s2)CCCC3)CC1 (stereo unspecified) | / | / | . | . | . | /
O=C(CS(=O)CC(=O)N(c1ccccc1)C(C(=O)NC1CCCCC1)c1ccco1)Nc1ccc(F)cc1 (stereo unspecified) | . | . | 7.4µM | . | ? | .
O=C(O)c1ccc(N/N=C/c2ccc(-c3ccc(Cl)cc3Cl)o2)cc1 | 38.9 | . | . | . | . | 111.3
CCOC(=O)c1ccc(NC(=O)COc2ccc(CNC3CCCCC3)cc2OC)cc1 | . | . | . | . | 4.7µM | .
Cc1ccccc1-c1cc(C(=O)NCc2ccco2)nn1CC1CC(c2cccc([N+](=O)[O-])c2)=NO1 (stereo unspecified) | / | / | / | . | / | /
COC(=O)Cc1[nH]nc2c1C1(C(=O)N(Cc3ccccc3)c3ccccc31)C(C#N)=C(N)O2 (stereo unspecified) | . | . | . | . | . | .
COc1cccc(NC(=O)C2CC(=O)N/C(=N/NC(=O)c3ccc(C)cc3)S2)c1 (stereo unspecified) | . | . | . | . | . | .
COc1ccc(N(CC(=O)Nc2ccc(C)c(F)c2)S(=O)(=O)c2c(C)noc2C)cc1 | . | . | ? | . | 13.1µM | .
Cc1ccc(-c2nc3ccc([N+](=O)[O-])cc3[nH]2)cc1 | 16.0 | / | . | . | . | 123.7
CCOC(=O)C1=C(C)NC(=O)NC1c1ccc(NC(C)=O)cc1 (stereo unspecified) | . | . | . | . | . | .
CC1CCc2c(C(=O)NCCCN3CCOCC3)csc2C1 (stereo unspecified) | . | . | / | . | . | .
CCCNC(=O)c1cc(-c2ccc(Br)cc2)on1 | 33.9 | . | ? | ? | . | 66.1
SMILES | CHX counter | NS1 function inh | Pf growth 96h | SARS PLpro yeast | Pf growth 48h | Shiga toxin inh
COc1ccc(-c2nc(N=Nc3ccc(O)cc3)n[nH]2)cc1 | 35 | . | ? | . | . | .
Cc1ccc(S(=O)(=O)N2CCC(C(=O)Nc3ccc(N4CCOCC4)cc3)CC2)cc1C | / | / | ? | . | 4.1µM | /
NC(=O)c1ccccc1OCc1cccc2ccccc12 | . | . | . | . | . | .
O=C(CCCC1=NS(=O)(=O)c2ccccc2N1)OCc1ccc(Cl)cc1 | . | . | ? | . | ? | .
Cc1cc(Cl)ccc1NC(=S)NCCN1CCOCC1 | . | . | 5.2µM | . | . | .
OC1CCN(Cc2ccc(OCc3ccccc3)cc2)CC1 | 19 | . | 4.1µM | . | . | /
CCCCNC(=O)c1c(N)n(/N=C/c2ccccn2)c2nc3ccccc3nc12 | . | ? | 1.5µM | . | . | .
Cc1c(Cl)cccc1NC(=O)CC(Cc1ccccc1)C(=O)O (stereo unspecified) | . | . | . | . | . | .

High-throughput results as filed in PubChem.
